Where “and” joins values, the source holds several entries; their conditions need not be identical. Equal values may be shown once. The campaign covered roughly 5,500 compounds. About 2,000 (36%) were called active. Another 18% or so got no clear call; they are omitted. Cut-off read from the data, not from the text of the source: active = normalized growth mostly below about 0.91 (no sharp cut-off); inconclusive = no clear call, values can overlap the other calls; inactive = mostly above about 0.92. The list shows a part of the results. Some structures have more than one record in an assay (separate samples or runs), and their calls can disagree.
Test: chemical genetic growth profiling, strain panel (AID 1159580);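 note: tested at 20 µM; growth read once vehicle control cultures reached saturation at 30 °C; 1 = growth at the plate median or of vehicle wells; lower values mean less growth of the strain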
Conditions: growth OD

Measured: normalized growth

CSc1ccc2c(c1)N(CCC1CCCCN1C)c1ccccc1S2 (stereo not given)
inactive: S. cerevisiae deletion strains, locus YKL009W, strain mrt4, stronger effect = lower value 0.978 | S. cerevisiae deletion strains, locus YKL068W, stronger effect = lower value 1.01 | S. cerevisiae deletion strains, locus YKL085W, strain MDH1 (second series), stronger effect = lower value 1 | S. cerevisiae deletion strains, locus YKL085W, strain MDH1, stronger effect = lower value 1 | S. cerevisiae deletion strains, locus YKL160W, strain elf1, stronger effect = lower value 0.937 | S. cerevisiae deletion strains, locus YKR026C, strain gcn3, stronger effect = lower value 1.02 | S. cerevisiae deletion strains, locus YKR091W, strain srl3, stronger effect = lower value 1.03 | S. cerevisiae deletion strains, locus YLL001W, strain dnm1, stronger effect = lower value 0.964 | S. cerevisiae deletion strains, locus YLL026W, stronger effect = lower value 0.981 | S. cerevisiae deletion strains, locus YLL041C, strain sdh2, stronger effect = lower value 0.976 | S. cerevisiae deletion strains, locus YLR027C, strain aat2, stronger effect = lower value 0.946 | S. cerevisiae deletion strains, locus YLR113W, strain HOG1, stronger effect = lower value 0.996 | S. cerevisiae deletion strains, locus YLR221C, strain rsa3, stronger effect = lower value 0.932 | S. cerevisiae deletion strains, locus YLR258W, strain gsy2, stronger effect = lower value 0.941 | S. cerevisiae deletion strains, locus YLR262C, strain YPT6 (second series), stronger effect = lower value 1.1 | S. cerevisiae deletion strains, locus YLR320W, strain mms22, stronger effect = lower value 1 | S. cerevisiae deletion strains, locus YLR357W, strain rsc2, stronger effect = lower value 0.996 | S. cerevisiae deletion strains, locus YLR370C, strain arc18, stronger effect = lower value 0.962 | S. cerevisiae deletion strains, locus YLR384C, strain iki3, stronger effect = lower value 0.984 | S. cerevisiae deletion strains, locus YML120C, strain ndi1, stronger effect = lower value 0.971 | S. cerevisiae deletion strains, locus YMR078C, strain ctf18, stronger effect = lower value 1.04 | S. cerevisiae deletion strains, locus YMR125W, strain sto1, stronger effect = lower value 0.95 | S. cerevisiae deletion strains, locus YMR129W, stronger effect = lower value 0.977 | S. cerevisiae deletion strains, locus YMR205C, strain PFK2, stronger effect = lower value 0.966 | S. cerevisiae deletion strains, locus YNL071W, strain lat1, stronger effect = lower value 1.05 | S. cerevisiae deletion strains, locus YNL128W, strain TEP1, stronger effect = lower value 1 | S. cerevisiae deletion strains, locus YNL175C, strain NOP13, stronger effect = lower value 1.07 | S. cerevisiae deletion strains, locus YNL183C, strain NPR1, stronger effect = lower value 0.944 | S. cerevisiae deletion strains, locus YNL197C, strain WHI3, stronger effect = lower value 1.05 | S. cerevisiae deletion strains, locus YNL248C, strain rpa49, stronger effect = lower value 0.978 | S. cerevisiae deletion strains, locus YNL250W, strain rad50, stronger effect = lower value 1 | S. cerevisiae deletion strains, locus YNL271C, strain bni1, stronger effect = lower value 1 | S. cerevisiae deletion strains, locus YNL298W, strain CLA4, stronger effect = lower value 1 | S. cerevisiae deletion strains, locus YNL322C, strain KRE1 (second series), stronger effect = lower value 1.04 | S. cerevisiae deletion strains, locus YNR049C, strain mso1, stronger effect = lower value 0.968 | S. cerevisiae deletion strains, locus YOL012C, strain htz1 0.211 | S. cerevisiae deletion strains, locus YOR001W, strain rrp6, stronger effect = lower value 0.956 | S. cerevisiae deletion strains, locus YOR070C, strain gyp1, stronger effect = lower value 0.948 | S. cerevisiae deletion strains, locus YOR080W, strain dia2, stronger effect = lower value 0.976 | S. cerevisiae deletion strains, locus YOR083W, strain WHI5, stronger effect = lower value 0.915 | S. cerevisiae deletion strains, locus YOR106W, strain vam3, stronger effect = lower value 0.88 | S. cerevisiae deletion strains, locus YOR231W, strain MKK1, stronger effect = lower value 1 | S. cerevisiae deletion strains, locus YOR265W, strain rbl2, stronger effect = lower value 0.961 | S. cerevisiae deletion strains, locus YOR270C, strain vph1, stronger effect = lower value 0.866 | S. cerevisiae deletion strains, locus YOR290C, strain snf2, stronger effect = lower value 0.981 | S. cerevisiae deletion strains, locus YPL078C, strain atp4, stronger effect = lower value 0.989 | S. cerevisiae deletion strains, locus YPL106C, strain sse1, stronger effect = lower value 1.02 | S. cerevisiae deletion strains, locus YPL240C, strain hsp82, stronger effect = lower value 0.98 | S. cerevisiae deletion strains, locus YPL256C, strain CLN2, stronger effect = lower value 0.975 | S. cerevisiae deletion strains, locus YPR141C, strain kar3, stronger effect = lower value 1.02
0.123 (active) and 0.981 (inactive): S. cerevisiae deletion strains, locus YMR307W, strain GAS1, stronger effect = lower value
0.107 (active) and 0.972 (inactive): S. cerevisiae deletion strains, locus YPL241C, strain CIN2, stronger effect = lower value
active: S. cerevisiae deletion strains, locus YJR075W, strain HOC1, stronger effect = lower value 0.823 | S. cerevisiae deletion strains, locus YKL190W, strain CNB1, stronger effect = lower value 0.0633 | S. cerevisiae deletion strains, locus YKR001C, strain vps1, stronger effect = lower value 0.0672 | S. cerevisiae deletion strains, locus YLR039C, strain RIC1, stronger effect = lower value 0.175 | S. cerevisiae deletion strains, locus YLR058C, strain SHM2, stronger effect = lower value 0.0859 | S. cerevisiae deletion strains, locus YLR102C, strain apc9, stronger effect = lower value 0.176 | S. cerevisiae deletion strains, locus YLR262C, strain YPT6, stronger effect = lower value 0.155 | S. cerevisiae deletion strains, locus YLR268W, strain sec22, stronger effect = lower value 0.122 | S. cerevisiae deletion strains, locus YLR330W, strain CHS5, stronger effect = lower value 0.0954 | S. cerevisiae deletion strains, locus YLR342W, strain FKS1 (second series), stronger effect = lower value 0.07 | S. cerevisiae deletion strains, locus YLR342W, strain FKS1, stronger effect = lower value 0.866 | S. cerevisiae deletion strains, locus YLR371W, strain rom2, stronger effect = lower value 0.116 | S. cerevisiae deletion strains, locus YLR418C, strain cdc73, stronger effect = lower value 0.155 | S. cerevisiae deletion strains, locus YML016C, strain PPZ1, stronger effect = lower value 0.0677 | S. cerevisiae deletion strains, locus YML032C, strain rad52, stronger effect = lower value 0.484 | S. cerevisiae deletion strains, locus YML124C, strain tub3, stronger effect = lower value 0.282 | S. cerevisiae deletion strains, locus YMR058W, strain fet3, stronger effect = lower value 0.859 | S. cerevisiae deletion strains, locus YMR223W, strain ubp8, stronger effect = lower value 0.142 | S. cerevisiae deletion strains, locus YMR231W, strain pep5, stronger effect = lower value 0.32 | S. cerevisiae deletion strains, locus YMR263W, strain SAP30, stronger effect = lower value 0.569 | S. cerevisiae deletion strains, locus YNL067W, strain RPL9B, stronger effect = lower value 0.221 | S. cerevisiae deletion strains, locus YNL153C, strain GIM3, stronger effect = lower value 0.0926 | S. cerevisiae deletion strains, locus YNL209W, strain ssb2, stronger effect = lower value 0.856 | S. cerevisiae deletion strains, locus YNL224C, strain SQS1, stronger effect = lower value 1.11 [resistant] | S. cerevisiae deletion strains, locus YNL233W, strain BNI4, stronger effect = lower value 0.0906 | S. cerevisiae deletion strains, locus YNL307C, strain MCK1, stronger effect = lower value 0.1 | S. cerevisiae deletion strains, locus YNL322C, strain KRE1, stronger effect = lower value 0.0818 | S. cerevisiae deletion strains, locus YNR052C, strain pop2, stronger effect = lower value 0.133 | S. cerevisiae deletion strains, locus YOL006C, strain TOP1, stronger effect = lower value 0.115 | S. cerevisiae deletion strains, locus YOL147C, strain pex11, stronger effect = lower value 0.176 | S. cerevisiae deletion strains, locus YOR061W, strain CKA2, stronger effect = lower value 0.0575 | S. cerevisiae deletion strains, locus YOR069W, strain VPS5, stronger effect = lower value 0.36 | S. cerevisiae deletion strains, locus YOR083W, strain WHI5 (second series), stronger effect = lower value 0.774 | S. cerevisiae deletion strains, locus YOR136W, strain idh2, stronger effect = lower value 0.139 | S. cerevisiae deletion strains, locus YOR144C, strain elg1, stronger effect = lower value 0.541 | S. cerevisiae deletion strains, locus YOR184W, strain ser1, stronger effect = lower value 0.128 | S. cerevisiae deletion strains, locus YOR316C, strain cot1, stronger effect = lower value 0.132 | S. cerevisiae deletion strains, locus YPL051W, strain arl3, stronger effect = lower value 0.881 | S. cerevisiae deletion strains, locus YPR119W, strain clb2, stronger effect = lower value 0.31 | S. cerevisiae deletion strains, locus YPR163C, strain tif3, stronger effect = lower value 0.0768 | S. cerevisiae deletion strains, locus YPR167C, strain met16, stronger effect = lower value 0.196 | S. cerevisiae deletion strains, strain wtn01, stronger effect = lower value 0.0859 | S. cerevisiae strains, strain wild type, stronger effect = lower value 0.0579

From PubChem BioAssay AID1159580 (chemical genetic matrix, 2015)
